Calls of active or inactive are those of the source. Rule for the calls: active = hit-call score of the fitted dose curve at least 0.9, where 1 is the maximum; inactive = score below 0.9.

Settings in all cases: mRNA level, 48 h; actives raise or lower the signal
Read-out in experiment [1]: Bcl-2 (BAD) gene, BAD (gene 572)
The experiment can be described thus: LTEA_HepaRG_BAD: Life Technologies and Expression Analysis (LTEA) Assay for Bcl-2 (BAD) gene using HepaRG (AID 2283469). The procedure, abridged:
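BAD transcript change, measured by qRT-PCR against three housekeeping genes and fitted in both directions relative to 0.5% DMSO, after 48 h chemical treatment of human HepaRG liver cells at concentrations up to 100 uM.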

Read-out in experiment [2]: Bcl-2 (BAX) gene, BAX (gene 581)
The experiment can be described thus: LTEA_HepaRG_BAX: Life Technologies and Expression Analysis (LTEA) Assay for Bcl-2 (BAX) gene using HepaRG (AID 2283470). In a few lines:
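Differentiated human HepaRG cells, plated 48 h then switched to serum-free induction medium, were exposed 48 h to 8 half-log concentrations up to 100 uM in 0.5% DMSO; BAX mRNA measured by qRT-PCR, normalized to ACTB, GAPDH, POLR2A.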

Read-out in experiment [3]: adenosine kinase (ADK) gene, ADK (gene 132)
Kind of experiment: LTEA_HepaRG_ADK: Life Technologies and Expression Analysis (LTEA) Assay for adenosine kinase (ADK) gene using HepaRG (AID 2283471). In a few lines: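 Read-out is ADK transcript level measured by qRT-PCR and normalised to three housekeeping genes. Cells are human HepaRG, dosed for 48 h at up to 100 uM in 0.5% DMSO. Gain or loss of signal is fitted against DMSO controls.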

Read-out in experiment [4]: Alpha-fetoprotein (AFP) gene, AFP (gene 174)
Kind of experiment: LTEA_HepaRG_AFP: Life Technologies and Expression Analysis (LTEA) Assay for Alpha-fetoprotein (AFP) gene using HepaRG (AID 2283472). The procedure, abridged: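 Human HepaRG cells plated 48 h, then switched to serum-free induction medium and exposed in duplicate for 48 h to 8-point half-log series from 100 uM in 0.5% DMSO. AFP mRNA by qRT-PCR, normalized to ACTB, GAPDH, POLR2A; bidirectional fit versus DMSO.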

Read-out in the next experiment: BCL2L11 (gene 10018)
Kind of experiment: LTEA_HepaRG_BCL2L11: Life Technologies and Expression Analysis (LTEA) Assay for Bcl-2 (BCL2L11) gene using HepaRG (AID 2283473). In a few lines:
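BCL2L11 transcript levels are measured by Fluidigm qRT-PCR, normalized to three housekeeping genes. HepaRG cultures were plated 48 h, then treated 48 h with test chemical (top 100 uM, half-log, 0.5% DMSO vehicle); curves were fitted bidirectionally against DMSO.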

Read-out in experiment [5]: Apolipoprotein A-V (APOA5) gene, APOA5 (gene 116519)
The experiment can be described thus: LTEA_HepaRG_APOA5: Life Technologies and Expression Analysis (LTEA) Assay for Apolipoprotein A-V (APOA5) gene using HepaRG (AID 2283474). The procedure, abridged:
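APOA5 transcript levels were quantified by qRT-PCR, normalized to three housekeeping genes, after 48 h chemical treatment of HepaRG cells (8 points, 100 uM maximum, half-log steps, 0.5% DMSO). Curves fitted in both directions against vehicle.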

Read-out in experiment [6]: Apoptosis regulator Bcl-2 (Homo sapiens) (UniProt P10415)
The experiment can be described thus: LTEA_HepaRG_BCL2: Life Technologies and Expression Analysis (LTEA) Assay for Bcl-2 gene using HepaRG (AID 2283475). The procedure, abridged: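 Differentiated HepaRG cells in serum-free induction medium were exposed for 48 h to eight half-log concentrations up to 100 uM in 0.5% DMSO, in duplicate. BCL2 mRNA was quantified by TaqMan qRT-PCR normalised to ACTB, GAPDH and POLR2A, with bidirectional fitting versus DMSO.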

Read-out in experiment [7]: Bcl-2 (BID) gene, BID (gene 637)
The experiment can be described thus: LTEA_HepaRG_BID: Life Technologies and Expression Analysis (LTEA) Assay for Bcl-2 (BID) gene using HepaRG (AID 2283476). The procedure, abridged:
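Differentiated HepaRG cells in serum-free induction medium were exposed in duplicate for 48 h to eight half-log concentrations up to 100 uM in 0.5% DMSO. BID mRNA was quantified by qRT-PCR, normalized to ACTB, GAPDH and POLR2A.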

Read-out in a further experiment: Caspase-3 (Homo sapiens) (UniProt P42574)
The experiment can be described thus: LTEA_HepaRG_CASP3: Life Technologies and Expression Analysis (LTEA) Assay for cysteine-aspartic acid protease (CASP3) using HepaRG (AID 2283477). In a few lines:
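Expression of CASP3 was quantified by TaqMan qRT-PCR against three housekeeping genes (ACTB, GAPDH, POLR2A), bidirectionally versus 0.5% DMSO. HepaRG cultures received compounds in duplicate, top 100 uM with half-log steps, for 48 h in serum-free induction medium.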

Read-out in experiment [8]: Cytochrome P450 (CYP24A1), CYP24A1 (gene 1591)
The experiment can be described thus: LTEA_HepaRG_CYP24A1: Life Technologies and Expression Analysis (LTEA) Assay for Cytochrome P450 (CYP24A1) using HepaRG (AID 2283478). The procedure, abridged:
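mRNA of CYP24A1 quantified by TaqMan qRT-PCR (ACTB/GAPDH/POLR2A normalization) after 48 h chemical exposure of HepaRG cells, top concentration 100 uM, half-log steps, 0.5% DMSO vehicle, duplicates. Curves fitted bidirectionally against DMSO baseline.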

Apoptosis regulator Bcl-2 (Homo sapiens), sequence (P10415 whole entry, looked up): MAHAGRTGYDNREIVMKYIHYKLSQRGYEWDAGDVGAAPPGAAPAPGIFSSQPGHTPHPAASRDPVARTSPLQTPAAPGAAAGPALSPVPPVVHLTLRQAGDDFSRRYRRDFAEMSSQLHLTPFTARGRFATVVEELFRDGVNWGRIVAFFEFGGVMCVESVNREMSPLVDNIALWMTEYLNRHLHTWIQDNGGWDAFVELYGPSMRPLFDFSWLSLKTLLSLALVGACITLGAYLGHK
Caspase-3 (Homo sapiens), sequence (P42574 whole entry, looked up): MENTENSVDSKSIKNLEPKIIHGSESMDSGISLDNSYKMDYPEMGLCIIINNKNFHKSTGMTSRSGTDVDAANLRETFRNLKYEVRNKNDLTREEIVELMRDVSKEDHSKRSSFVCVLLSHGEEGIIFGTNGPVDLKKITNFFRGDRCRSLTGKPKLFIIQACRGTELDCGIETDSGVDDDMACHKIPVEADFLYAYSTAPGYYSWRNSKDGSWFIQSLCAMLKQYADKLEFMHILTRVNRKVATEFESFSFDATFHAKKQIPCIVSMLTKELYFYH

Regarding `CC(C)(C)c1ccc(O)c(C(C)(C)C)c1`, the outcome (in experiment [1]; in experiment [2]; in [3]; in [4]; with BCL2L11 (gene 10018); in experiment [5]) was inactive. Besides, the result (in [7]; with Caspase-3 (Homo sapiens)) was inactive. The AC50 in experiment [6] was 0.123 µM (active); in experiment [8], 0.01 µM (active).

For the molecule `c1ccc2cc3c(ccc4ccccc43)cc2c1`, the call (in experiment [1]; in experiment [2]; in [3]; in experiment [6]; in [7]; with Caspase-3 (Homo sapiens)) was inactive. For the same molecule, in experiment [8], the result was inactive. In addition, the AC50 in experiment [4] was 25.9 µM (active); with BCL2L11 (gene 10018), 7.02 µM (active); in experiment [5], 15.9 µM (active).

Turning to `Oc1cccc(O)c1`, the result (in experiment [1]; in experiment [2]; in experiment [3]; in [4]; with BCL2L11 (gene 10018); in [5]) was inactive. In addition, the molecule was classed as inactive (in [6]; in experiment [7]; in the experiment with Caspase-3 (Homo sapiens); in [8]).

Turning to `CC(C)CCCCCCOC(=O)CCCCC(=O)OCCCCCCC(C)C`, the outcome (in [1]; in [2]; in [3]; in experiment [4]; with BCL2L11 (gene 10018); in experiment [5]) was inactive. Moreover, the result (in [6]; in experiment [7]; with Caspase-3 (Homo sapiens); in experiment [8]) was inactive.

As to `ClC1=C(Cl)C(Cl)(Cl)C(Cl)=C1Cl`, the result (in experiment [1]; in experiment [2]; in experiment [3]; in experiment [4]; with BCL2L11 (gene 10018); in [5]) was inactive. The call (in experiment [6]; in experiment [7]; with Caspase-3 (Homo sapiens); in experiment [8]) was inactive.

`CCc1nn(C2CCCCC2)c2cc(C3(C#N)CCC(C(=O)O)CC3)ccc12` (centres undefined): the result (in experiment [1]; in [3]; in experiment [7]; in the experiment with Caspase-3 (Homo sapiens); in experiment [8]) was inactive. Further, the concentration at half-maximal activity (AC50) in experiment [2] is 50 µM (active); in experiment [4], 64 µM (active); with BCL2L11 (gene 10018), 8.54 µM (active); in experiment [5], 77.4 µM (active); in experiment [6] it was 74.3 µM (active).

For `CCCCOCCO`, the result (in [1]; in experiment [2]; in experiment [3]; in [4]; with BCL2L11 (gene 10018); in experiment [5]) was inactive. The molecule was classed as inactive (in [6]; in experiment [7]; with Caspase-3 (Homo sapiens); in [8]).

Consider `CCCCCCC(=O)O`, for which the molecule was classed as inactive (in [1]; in experiment [2]; in [3]; in experiment [4]; with BCL2L11 (gene 10018); in experiment [5]). Also, the molecule was classed as inactive (in [6]; in experiment [7]; with Caspase-3 (Homo sapiens); in experiment [8]).

`c1ccc2c(c1)ccc1ccccc12`: the outcome (in [1]; in [2]; in experiment [3]; in [4]; with BCL2L11 (gene 10018); in [5]) was inactive. Further, the molecule was classed as inactive (in experiment [6]; in [7]; in the experiment with Caspase-3 (Homo sapiens); in experiment [8]).

In the case of `CC(=O)NC1(c2cccc(F)c2)CCN(CC[C@@]2(c3ccc(Cl)c(Cl)c3)CN(c3ccccc3)C(=O)CO2)CC1`, the outcome in [1], in experiment [2], in [3], in experiment [5], in [6] and in experiment [7] was inactive. The result (with Caspase-3 (Homo sapiens); in [8]) was inactive. In addition, the AC50 in experiment [4] was 13.1 µM (active); in the experiment with BCL2L11 (gene 10018) it was 59.6 µM (active).

Turning to `C[C@@H]1C[C@H]2[C@@H]3CCC4=CC(=O)C=C[C@]4(C)[C@@]3(F)[C@@H](O)C[C@]2(C)[C@@]1(O)C(=O)COP(=O)(O)O`, the outcome (in experiment [1]; in experiment [2]; in experiment [3]; in [4]; in the experiment with BCL2L11 (gene 10018); in [5]) was inactive. Also, the call (in experiment [6]; in experiment [7]; in the experiment with Caspase-3 (Homo sapiens); in experiment [8]) was inactive.

`CCCCCCCC(=O)O`: the molecule was classed as inactive (in experiment [1]; in experiment [2]; in [3]; in experiment [4]; with BCL2L11 (gene 10018); in experiment [5]). Further, the result in experiment [6], in experiment [7] and in experiment [8] was inactive. In addition, the half-maximal activity concentration (AC50) with Caspase-3 (Homo sapiens) was 12.5 µM (active).

Regarding `O=C(OCCOCCOC(=O)c1ccccc1)c1ccccc1`, the molecule was called inactive (in experiment [1]; in experiment [2]; in [3]; in experiment [4]; with BCL2L11 (gene 10018); in [5]). For the same molecule, the call (in experiment [6]; in experiment [7]; in the experiment with Caspase-3 (Homo sapiens); in [8]) was inactive.

With `OCCC(F)(F)C(F)(F)C(F)(F)C(F)(F)C(F)(F)C(F)(F)C(F)(F)C(F)(F)F`, the result (in experiment [1]; in [2]; in experiment [3]; in [4]; in the experiment with BCL2L11 (gene 10018); in experiment [5]) was inactive. Moreover, the call (in [6]; in [7]; in the experiment with Caspase-3 (Homo sapiens); in [8]) was inactive.

As for `COCC(C)O` (centres undefined), the molecule was called inactive (in experiment [1]; in [2]; in experiment [3]; in [4]; with BCL2L11 (gene 10018); in [5]). Besides, the call (in [6]; in experiment [7]; with Caspase-3 (Homo sapiens); in experiment [8]) was inactive.

Take `CCCCC(CC)COC(=O)CCCCC(=O)OCc1ccccc1` (centres undefined): the molecule was classed as inactive (in experiment [2]; in experiment [3]; in [4]; with BCL2L11 (gene 10018); in [5]; in [6]). The molecule was called inactive (in [7]; with Caspase-3 (Homo sapiens); in [8]).

Source of the values: PubChem BioAssay (EPA / NIEHS).
